An excerpt weighted towards active compounds, which were near 1.3% of everything screened.
Vif-APOBEC3G blk: inhibitors of Vif-APOBEC3G interaction; Q9HC16; actives 0.076% (n = 410,000); Potency, µM (titrated, usually from 46.1 µM), inactives show at the highest dose activity, negative = active, usual class: inhibitors; HeLa A3G-eYFP + Vif (tagged APOBEC3G with the HIV-1 protein that degrades it), YFP fluorescence, overnight; note: potency is the fitted concentration of half-maximal effect; % is set by controls: 0 for no effect and ±100 for the full control effect; nearly all actives have a fitted effect of over 60% in size
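HeLa cells stably expressing Vif and C-terminally eYFP-tagged A3G, seeded overnight at 37 deg C, then exposed to compound by pintool overnight at 37 deg C. Rise in yellow fluorescence (Ex 488/Em 500-530, Acumen) marks blocked Vif-driven A3G degradation.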
TRPML1 agonist: activates the human TRPML1 channel. TRPML1-expressing cells, Ca2+ dye fluorescence, FDSS. activation, % (concentration not given with the values). actives 0.12% (n = 410,000); in the data active = activation above about 50%; inconclusive = mostly about 30% to 49%; note: 0% is about no effect
Target sequence (Q9GZU1 whole entry, looked up): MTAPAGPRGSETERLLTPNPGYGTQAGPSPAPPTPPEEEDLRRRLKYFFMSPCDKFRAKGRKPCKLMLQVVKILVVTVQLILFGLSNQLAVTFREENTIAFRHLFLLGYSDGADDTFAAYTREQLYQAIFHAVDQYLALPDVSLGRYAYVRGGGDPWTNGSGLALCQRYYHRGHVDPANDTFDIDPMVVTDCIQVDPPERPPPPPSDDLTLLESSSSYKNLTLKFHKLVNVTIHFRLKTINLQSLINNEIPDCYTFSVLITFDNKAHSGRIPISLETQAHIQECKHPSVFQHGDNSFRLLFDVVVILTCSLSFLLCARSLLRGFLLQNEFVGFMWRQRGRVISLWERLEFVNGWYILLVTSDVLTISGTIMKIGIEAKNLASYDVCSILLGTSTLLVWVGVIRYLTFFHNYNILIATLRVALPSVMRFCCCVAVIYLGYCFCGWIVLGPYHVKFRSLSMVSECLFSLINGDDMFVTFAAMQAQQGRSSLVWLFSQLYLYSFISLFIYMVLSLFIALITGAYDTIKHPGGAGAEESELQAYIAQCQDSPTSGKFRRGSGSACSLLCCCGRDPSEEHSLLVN
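Cells: TRPML1-DL, 1X Tet inducer, ~16 h at 37 degrees C/5% CO2. Dye: ABD Ca8 no-wash + quencher, 45-90 min RT. Read: 10 s baseline, compound add, 110 s agonist phase; 54-4 EC80 (4uM final), 110 s antagonist phase.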
12-LOX inh: ALOX12 (human) lipoxygenase inhibition; purified 12hLO, xylenol orange hydroperoxide absorbance; Potency, µM (doses to about 108 µM), for inactives: at the top dose activity change, negative = inhibition, most hits filed as inhibitors; actives 1.1% (n = 580,000); note: potency is the fitted concentration of half-maximal effect; % is set by controls: 0 for no effect and ±100 for the full control effect
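Hydroperoxide product was detected by ferrous iron/xylenol orange as the 573 to 405 nm absorbance ratio. Arachidonic acid at 40 uM (final) was turned over for 30 min at room temperature by 150 nM human 12hLO, pH 7.0 Hepes buffer, after 15 min compound preincubation.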
Glioma ERSR ind: induces the endoplasmic reticulum stress response in human glioma cells; U87-MG GRP78 promoter luciferase reporter, 16 h; Potency, µM, inactives show at the highest dose activation, actives largely listed as activators; actives 0.02% (n = 420,000); note: potency is the fitted concentration of half-maximal effect; series mostly up to about 76 µM; % of control where 0% means no effect; nearly all actives have a fitted effect of over 35% in size
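Stably transfected U87-MG human glioma cells carrying a GRP78-based luminescent sensor were seeded at 1000 cells/well, pin-dosed with compounds and incubated 16 h. Luciferase reagent was then added, and end-point luminescence was read after 10 min at room temperature.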
Vif-A3F inh: inhibitors of Vif-A3F interaction | Potency, µM (highest dose often 46.1 µM), for inactives: top-dose activity, negative = active | HeLa A3F-eYFP + Vif (tagged APOBEC3F with the HIV-1 protein that degrades it), YFP fluorescence increase | actives 0.2% (n = 390,000); note: potency is the fitted concentration of half-maximal effect; % of control where 0% means no effect; nearly all actives have a fitted effect of over 65% in size
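Fluorescence increase (Ex 488/Em 500-530) after overnight compound treatment at 37 deg C flags inhibition of Vif-driven A3F-eYFP loss in stable HeLa A3F-eYFP/Vif cells seeded overnight beforehand.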
TRPML1 inh: blocks the human TRPML1 channel; activity change, negative = inhibition, % (no concentration beside the values); actives 0.02% (n = 390,000); AID 624415; TRPML1-inducible cells, Ca2+ dye fluorescence, FDSS; active compounds read low; inhibition of EC80 agonist-evoked calcium signal; in the data active = activity change below about -50%; inconclusive = between about -30% and that limit;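 note: stimulus is agonist 54-4 at its EC80 concentration; % is set by controls: 0 for no effect and ±100 for the full control effect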
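TRPML1-DL cells, Tet-induced overnight (~16 h, 37 °C) at 1,500 cells/well, were loaded with Ca8 no-wash dye plus quencher for 45-90 min at room temperature. Compounds were pinned during FDSS kinetic reading; agonist 54-4 at EC80 (4 uM final) then added.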
The depositor's hits bear a star; ? = inconclusive; . = no result given; ! = not confirmed by another sample; [ ] = remark or other dose. Unless noted, calls come from the whole dose curve; as a rule, active = well fitted curve in the direction sought with a large enough effect; inconclusive = small, poorly fitted or top-dose-only effect, or another doubt; inactive = no such curve, though single readings can be large; an effect the other way counts as inactive or inconclusive.

SMILES | Vif-APOBEC3G blk | TRPML1 agonist | 12-LOX inh | Glioma ERSR ind | Vif-A3F inh | TRPML1 inh
O=C(O)/C=C/c1cccc2c1OCCO2 | -6% | 0 | 0% | -2% | -1% | -19
COCCCNc1nc2ccccc2nc1NS(=O)(=O)c1ccc(Cl)cc1 | 3% | 0 | 0% | -5% | -6% | 6
Cc1cccc(-n2c(=S)[nH]c3sc4c(c3c2=O)CCc2ccccc2-4)c1 | -2% | 1 | 16µM* | -3% | 12% | -16
O=C(O)CCNC(=O)C(F)(F)C(F)(F)C(F)(F)C(F)(F)C(F)(F)C(F)(F)F | . | . | 11µM* | . | . | .
O=C(CSc1nnc(Cc2cc(=O)[nH]c(=O)[nH]2)n1-c1ccc(F)cc1)N1CCCCC1 | 0% | 0 | 70% | ? | 2% | -7
Cc1ccc(C)c(-c2csc(Nc3ccc(S(N)(=O)=O)cc3)n2)c1 | . | . | -29% | . | . | .
Cc1ccc(-c2cc(C(=O)OCC(=O)NC34CC5CC(CC(C5)C3)C4)c3ccccc3n2)o1 | . | . | 1.3µM* | . | . | .
CCOc1cc(NC(=S)Nc2ccccc2OC)c(OCC)cc1NC(=O)c1ccccc1C | -1% | 1 | 45µM* | -6% | 7% | -3
O=C(CSc1nc2ccccc2s1)c1cc2ccccc2o1 | ? | 2 | -6% | 1% | 25µM* | -2
FC(F)(F)c1cccc(N/N=C/c2ccc(Br)cc2)c1 | . | . | 0.79µM* | . | . | .
COC(=O)N/N=C1\CCCc2ccccc21 | 2% | 0 | -19% | -2% | 3% | 3
COc1ccc(S(=O)(=O)/N=C2/NC(=O)/C(=C/c3ccco3)S2)cc1 | 0% | 0 | 18µM* | -7% | 0% | -29
N#Cc1nc(COc2ccc3c(c2)OCO3)oc1N1CCC(C(N)=O)CC1 | . | . | 6% | . | . | .
CC(Sc1n[nH]c(-c2cccs2)n1)C(=O)Nc1ccc(F)cc1F (stereo not drawn) | . | . | 4% | . | . | .
COc1ccccc1-c1cc(C(=O)O)c2cccc(C)c2n1 | . | . | 10µM* | . | . | .
CC1(C)CC(=O)C2=C(C1)Nc1[nH]n(-c3ccccc3)c(=O)c1C2c1ccccc1F (stereo not drawn) | . | . | 23% | . | . | .
Cc1ccc(C2(c3ccccc3)NC(=O)N(Cc3ncc(-c4ccccc4)o3)C2=O)cc1C (stereo not drawn) | . | . | -30% | . | . | .
CN1CCC(OC(=O)c2cc3cc(Cl)cc(Cl)c3oc2=O)CC1 | 11µM* | . | ? | -4% | 4% | .
Cc1noc(Cn2c(=O)c(C#N)cn(C3CC3)c2=O)n1 | . | . | 10% | . | . | .
O=S(=O)(Nc1nc2ccccc2nc1Nc1ccc2c(c1)OCO2)c1ccc(Cl)cc1 | . | . | -9% | . | . | .
OCC1CCN(Cc2cc3cc4c(cc3nc2-c2ccc(Cl)cc2)OCO4)CC1 | . | . | 21% | . | . | .
COc1cc(/C=C(/C#N)C(=O)C(C)(C)C)ccc1OC(F)F | . | . | 7% | . | . | .
O=C(O)c1ccc2c(c1)CC(=O)N2Cc1ccc(F)cc1 | . | . | 11µM* | . | . | .
COc1ccc(C2CC(=O)N3CN(c4ccc(C)c(Cl)c4)CSC3=C2C#N)cc1 (stereo not drawn) | 2% | 0 | 4µM* | -1% | 0% | 7
Cc1c(N=N/C(C(=O)Nc2ccccc2)=C(/O)c2ccccc2)c(=O)n(-c2ccccc2)n1C | -3% | 12 | 3% | -3% | 10µM* | 7
SMILES | Vif-APOBEC3G blk | TRPML1 agonist | 12-LOX inh | Glioma ERSR ind | Vif-A3F inh | TRPML1 inh
Cc1noc(C)c1-c1nc(N2CCOCC2)c2ccccc2n1 | . | . | 40µM* | -3% | . | .
Cc1ccc(NC(=O)c2cc(-c3ccc[nH]3)n[nH]2)cc1F | . | . | 10µM* | . | . | .
N#C/C(=C\c1ccccc1)c1ccccn1 | 0% | 2 | -23% | 10% | 10% | 8
Cn1c(=O)c2c([nH]c(=S)n2CCCc2ccccc2)n(C)c1=O | 3% | 0 | 1.3µM* | 0% | 1% | 8
Cc1cc(O)c2c(C)c(CC(=O)NCCN3CCOCC3)c(=O)oc2c1 | . | . | -31% | . | . | .
Cc1ccc(C)c(-c2csc(Nc3ccc(S(=O)(=O)Nc4nc(C)cc(C)n4)cc3)n2)c1 | . | . | 45µM* | . | . | .
Nc1c(C(=O)Nc2ccccc2Br)sc2nc(-c3cccs3)ccc12 | -29% | 4 | -17% | ? | ? | -6
CCSc1nc(-c2ccco2)ccc1C#N | -12% | -1 | 6.3µM* | -3% | . | 1
O=C1NC(c2ccc(Cl)c([N+](=O)[O-])c2)Nc2ccccc21 (stereo not drawn) | -7% | 1 | ? | -6% | 2% | -2
C/C(=N\NC(=S)NCCc1ccccc1)c1ccc(C)cc1 | -4% | 1 | 40µM* | -1% | -5% | -11
O=C(CCc1c[nH]c2ccccc12)NCc1cccs1 | . | . | -22% | . | . | .
C=CC[C@H]1CC=C[C@H](CC=C)[N+]1(C)C | . | . | 7.1µM*! | . | . | .
CCN1C(=NCCc2ccc(Br)cc2)N[C@@H](c2ccccc2)[C@H](C(=O)OC)[C@H]1C | 3% | -1 | 45µM* | -4% | -1% | 9
COc1ccc(-c2nc3ccccc3c(C(=O)O)c2C)cc1 | . | . | 10% | . | . | .
O=C(COC(=O)c1cccnc1Nc1cccc(C(F)(F)F)c1)NCc1ccccc1Cl | . | . | -14% | . | . | .
Cc1ccc(C)c(NC(=O)Cn2c(-n3nc(C)cc3C)nc(-c3ccccc3)cc2=O)c1 | . | . | 0% | . | . | .
COC(=O)c1ccc(C)c(NC(=O)C2CCCN(S(=O)(=O)Cc3ccc(F)cc3)C2)c1 (stereo not drawn) | . | . | -79% | . | . | .
COc1ccc(C2=Nn3c(nnc3-c3ccccc3OC)SC2)cc1OCC1CC1 | 0% | . | 35µM* | -7% | -3% | .
CCCCN(C)CC1CCN(C(=O)Nc2ccc(F)cc2)CC1 | . | . | -2% | . | . | .
Cc1[nH]c2ccccc2c1C(=O)CSc1ccc2c(c1)OCCCO2 | . | . | 25µM* | . | . | .
O=C1C(=Cc2cccn2-c2ccccc2)C(=O)c2ccccc21 | ? | 1 | ? | 2% | 28µM* | -19
COc1cccc(-c2nc(-c3nc4ccccc4s3)cs2)c1OC | . | . | 5µM* | . | . | .
CCOc1ccc(C(Nc2cccnc2)c2cc(Cl)c3cccnc3c2O)cc1 (stereo not drawn) | ? | 1 | 10µM* | -7% | -28% | -8
O=[N+]([O-])c1cc(-c2ccc(C(=S)N3CCOCC3)o2)ccc1Cl | -8% | 1 | 13µM* | 5% | 0% | 1
COCCn1c(COc2ccccc2-c2ccccc2)n[nH]c1=S | . | . | 28µM* | . | . | .
CCCCOc1ccc2c(=O)c(-c3cc(C(=O)OC)oc3C)c(C)oc2c1 | . | . | 45µM* | . | . | .
c1ccc2sc(C3CCN(Cc4nc(C5CC5)no4)CC3)nc2c1 | . | . | 2% | . | . | .
C[C@@H](NC(=O)/C(C#N)=C/c1ccc(O)c(O)c1)c1ccccc1 | -16% | 1 | ? | 0% | 1% | -8

Bioassay records deposited in PubChem BioAssay by National Center for Advancing Translational Sciences (NCATS).
